# VACV Venus inh: vaccinia inhibition (Venus reporter). 330,000 compounds, 0.46% hits. Vaccinia virus Venus reporter expression, fluorescence. Potency, µM (series often up to 36.5 µM), actives largely listed as inhibitors; calls by dose curve; tested in A549 cells; further: nearly all actives have a fitted effect of over 30% in size
# SARS PLP yeast: inhibitors of SARS-CoV papain-like protease in yeast; 330,000 compounds, 0.19% hits; Potency, µM (doses to about 32.9 µM), usual class: activators; S. cerevisiae expressing SARS-CoV PLpro, growth rescue; AID 485353; calls by dose curve; further: nearly all actives have a fitted effect of over 55% in size
# AMA1-RON2 inh: AMA1-RON2 (P. falciparum) interaction inhibition | AlphaScreen AMA1-biotinylated RON2 peptide binding | Potency, µM (series often up to 58.2 µM), hits mostly inhibitors | 360,000 compounds, 0.2% hits | AID 720542; further: nearly all actives have a fitted effect of over 45% in size
#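 AMA1 (3D7) with his tag at 25 nM final met compounds first, then biotinylated RON2 peptide at 25 nM; detection used donor plus acceptor beads, 10 µg/mL apiece, read by AlphaScreen after 30 min at room temperature.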
# AmpC inh detg: blocks E. coli AmpC beta-lactamase in detergent assay | Potency, µM (top dose mostly 114 µM), actives largely listed as inhibitors | AmpC hydrolysis of nitrocefin, absorbance 480 nm, 0.01% Triton | AID 485294 | 370,000 compounds, 0.041% hits; further: nearly all actives have a fitted effect of over 25% in size
# Target sequence (P00811 whole entry, looked up): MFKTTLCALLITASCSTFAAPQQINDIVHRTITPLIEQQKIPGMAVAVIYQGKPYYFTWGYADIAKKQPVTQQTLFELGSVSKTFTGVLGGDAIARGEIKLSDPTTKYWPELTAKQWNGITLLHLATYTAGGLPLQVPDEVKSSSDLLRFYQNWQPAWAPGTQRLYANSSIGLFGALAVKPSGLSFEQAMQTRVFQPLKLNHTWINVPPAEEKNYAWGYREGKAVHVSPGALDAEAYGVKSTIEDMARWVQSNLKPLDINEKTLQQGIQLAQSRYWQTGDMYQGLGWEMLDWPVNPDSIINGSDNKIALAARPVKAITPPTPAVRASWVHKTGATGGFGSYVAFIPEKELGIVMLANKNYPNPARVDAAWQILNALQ
#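 AmpC (5.3 nM in the dispensed reagent) in 20 mM phosphate pH 7.0 with 0.01% (detergent screen) or 0.0001% Triton X-100 was preincubated with compounds for 15 min at room temperature. Nitrocefin was then added from an 800 uM solution, and hydrolysis was followed at 480 nm.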
# Vaccinia mCherry: vaccinia inhibition (mCherry reporter) | Vaccinia virus mCherry reporter infection, fluorescence | AID 720579 | Potency, µM (highest dose often 36.5 µM), most hits filed as inhibitors | 310,000 compounds, 0.63% hits; calls by dose curve; tested in A549 cells; further: nearly all actives have a fitted effect of over 35% in size
# AmpC no deterg: AmpC beta-lactamase inhibition without detergent; AmpC nitrocefin hydrolysis, absorbance 480 nm, 0.0001% Triton; Potency, µM (doses to about 57.1 µM), usual class: inhibitors; 330,000 compounds, 0.52% hits; further: nearly all actives have a fitted effect of over 20% in size
#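 20 mM phosphate pH 7.0 + 0.01% (detergent screen) or 0.0001% Triton X-100; 5.3 nM AmpC reagent; cpd preinc 15 min RT; nitrocefin (800 uM stock) to start; A480 q20 s × 4 min; Activity was normalised to no-enzyme and no-compound control wells.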
# Numbers stand for hits; - = inactive; ? = inconclusive; . = not tested or not shown; [ ] = dose if it differs, or a comment. Hits are enriched below; roughly 1.4% of the tested compounds scored in any of these assays. Unless noted, the call rests on the fitted dose curve; in most records, active means well fitted curve in the direction sought with a large enough effect; inconclusive means small, poorly fitted or top-dose-only effect, or another doubt; inactive means no such curve, though single readings can be large; an effect the other way counts as inactive or inconclusive.
SMILES,VACV Venus inh,SARS PLP yeast,AMA1-RON2 inh,AmpC inh detg,Vaccinia mCherry,AmpC no deterg
COc1ccc2cc3c(N)nn(C(=O)Cc4ccccc4OC)c3nc2c1,-,-,-,-,-,-
COc1cc(O)c(C(CCN2CCN(c3ccccc3)CC2)c2ccc3c(c2)OCO3)c(OC)c1 (stereo not drawn),-,-,16µM,-,-,-
CCCC(=O)N1CCN(c2ccc(NC(=O)c3cccs3)cc2Cl)CC1,-,-,-,-,-,-
CCN(CC)CCn1c2c(c(SCC(=O)Nc3cccc(C(F)(F)F)c3)nc1=O)CCC2,-[7.34 µM],.,.,-,-[7.34 µM],.
CCc1nnc2n1N(C(C)=O)C(c1ccc(C(C)(C)C)cc1)=C(C(C)=O)S2,?,.,.,-,?,.
O=c1nccc(N/N=C/c2ccccc2O)[nH]1,?,-,-,-,1µM,-
CCN(CC)c1ccc(C(=O)N/N=C/c2ccccc2OC(F)F)cc1,.,8.9µM,-,-,.,-
CC1=NN(c2ccccc2)C(=O)/C1=C/N(C)C,-,-,-,-,-,-
COC(=O)c1cc(=O)n(-c2ccccc2)c(=Nc2ccccc2)s1,5.01µM,-,-,?,?,-
Cc1ccsc1C(=O)N1CCC(N2CCC(C(=O)NCC3CCCO3)CC2)CC1 (stereo not drawn),-,-,-,-,-,-
Oc1ccc(-c2csc(Nc3ccccn3)n2)cc1O,.,-,-,-,.,1.6µM
C#CCOCCOCCOCCNc1nc(N2CCN(C(=O)CCCCCCCCCCNC(=O)[C@H]([C@@H](C)CC)n3cc(CCCCCN)nn3)CC2)nc(N2CCN(C(=O)CCCCCCCCCCNC(=O)[C@H]([C@@H](C)CC)n3cc(CCCCN=C(N)N)nn3)CC2)n1,.,-,.,-,.,-
CCOc1ccc(C(c2c(O)cc(C)n(Cc3ccco3)c2=O)N2CCN(C)CC2)cc1 (stereo not drawn),-,.,.,-,-,.
O=C(Nc1ccc(Cl)cn1)c1cccc2c(Br)cccc12,.,-,-,-,.,20µM
COc1ccc(-c2cc3ccccc3oc2=O)cc1NC(=O)c1ccc([N+](=O)[O-])o1,?,-,-,-,11µM,-
O=C(N/N=C/c1ccc(OCc2ccc(F)cc2)cc1)c1ccccc1,-,-,-,-,?,-
CCc1c(C)c2cc3c(c(C)c2oc1=O)OCN(CCc1ccccc1F)C3,-,.,.,-,-,.
COc1ccc(C(=O)Nc2ccc(S(=O)(=O)N3CCc4ccccc43)cc2)cc1,-,.,-,.,?,.
O=C(COC(=O)c1cn(-c2ccccc2)nc1-c1ccc(F)cc1)Nc1ncc(Cl)cc1Cl,-,-,-,-,-,-
CCOc1ccc(CN2CCOc3ccc(C(O)c4cccnc4)cc3C2)cc1 (stereo not drawn),-,.,.,.,-,.
COc1ccc(NC(=O)Cn2c3ncccc3c(=O)n2-c2ccc(C)c(C)c2)c(OC)c1,-[7.34 µM],.,.,-,-[7.34 µM],.
Cc1nn(C)cc1C1C(C#N)=C(N)N(c2ccc(F)c([N+](=O)[O-])c2)C2=C1C(=O)CCC2 (stereo not drawn),?,-,-,-,10µM,-
Cc1ccc(CNC(=S)Nc2ccc(NS(=O)(=O)c3ccc(C)cc3)cc2)cc1,-,-,-,-,-,2.2µM
CCC(Oc1ccccc1)C(=O)Nc1ccccc1C(=O)N1CCOCC1 (stereo not drawn),-,-,-,-,-,-
CCC(=O)Nc1ccccc1-c1nc2ccccc2n(CC(=O)c2ccc(Cl)cc2)c1=O,-,.,.,-,-,.
SMILES,VACV Venus inh,SARS PLP yeast,AMA1-RON2 inh,AmpC inh detg,Vaccinia mCherry,AmpC no deterg
Cc1sc2ccccc2[n+]1Cc1ccccc1,-,.,.,.,-,.
COc1ccccc1Nc1nn2c(=O)c3ccc(C(=O)NCc4ccc(F)cc4)cc3nc2s1,?,.,.,-,13µM,.
COc1ccccc1CNC(c1ccccc1)c1ccccc1,.,-,-,-,.,-
COc1ccc(-c2nc3ccc(NC(=O)COC(C)=O)cc3c(=O)n2Cc2ccccc2)cc1COc1ccc(NC(C)=O)cc1,-,.,.,.,-,.
NC(=O)c1ccc(Sc2nnc(-c3cccs3)n2CC2CCCO2)c([N+](=O)[O-])c1 (stereo not drawn),11µM,-,-,-,7.9µM,-
Cn1cnnc1Sc1ccc(CN2CCOc3ccc(C4=Cc5ccccc5C4)cc3C2)o1,-,.,.,.,-,.
Cc1cc(C)c(C)c(S(=O)(=O)ON2C(=O)c3ccccc3C2=O)c1C,-,-,-,56µM,-,-
O=C(O)CCCCC1CCSS1 (stereo not drawn),-,-,-,50µM,-,16µM
O=C(CCl)Nc1cccn2ncnc12,7.9µM,?,-,-,.,-
COc1ccc(CNC(=O)c2c(C)oc3c2C(=O)c2ccccc2C3=O)cc1,8.9µM,-,-,?,7.1µM,-
COc1ccc(Sc2ccc(-c3nc4cnccn4c3NC3CCCCC3)cc2OC)cc1,11µM,-,-,.,?,-
O=C(COC(=O)c1ccc([N+](=O)[O-])o1)Nc1ccc(N2CCOCC2)cc1,.,-,-,.,.,-
CSc1cccc(NC(=O)c2cc(S(=O)(=O)N3CCc4ccccc43)cn2C)c1,-,-,-,-,-,10µM
CCN(N=O)c1ccc(/C=C/c2ccnc3ccccc23)cc1,-,.,.,.,-,.
Cc1cc(C(=O)OCC(=O)Nc2sc3c(c2C#N)CCC(C)C3)c2ccccc2n1 (stereo not drawn),-,-,-,-,-,14µM
Clc1cccc[n+]1CCc1ccccc1,-,.,.,.,-,.
Clc1ccc(CNc2ncnc3[nH]ncc23)cc1Cl,10µM,.,-,.,11µM,.
COc1ccc2nc(C)cc(Sc3nc4ccccc4s3)c2c1,1.4µM,-,-,-,0.79µM,-
O=C1NC2C(=CC(O)C(O)C2O)c2cc3c(cc21)OCO3 (stereo not drawn),1µM,.,-,.,?,.
Cc1ccc(S(=O)(=O)C(CNC(=O)COc2ccccc2)c2ccco2)cc1 (stereo not drawn),-,.,.,-,-,.
COc1ccc(CNC(=O)c2cc3oc4ccccc4c3n2C)cc1OC,-,.,.,-,-,.
CCC(C)(NC(=O)c1ccc(=O)[nH]c1)C(=O)NC1CCCC1 (stereo not drawn),-,-,-,?,-,2.8µM
C[n+]1ccc(/C=C/c2cc[n+](C)c3ccccc23)c2ccccc21,10µM,.,.,.,?,.
Cc1ccc(S(=O)(=O)/N=C2\C=C(NS(=O)(=O)c3ccccc3)C(=O)c3ccccc32)c(C)c1,-,.,-,.,?,.
CC(C)(C)c1cc(CCC(=O)NNC(=S)NC(=O)c2ccccc2)cc(C(C)(C)C)c1O,.,5µM,-,-,.,1.6µM
Cc1ccc(C)c2[nH]c(=O)c(CCNC(=O)C(C)(C)C)cc12,-,-,-,-,-,39.8µM
CCN=c1scc(-c2ccccc2)n1/N=C/c1ccccn1,-,-,-,-,5.6µM,-
O=C(Nc1nc2ccccc2s1)C1CCN(S(=O)(=O)c2cc([N+](=O)[O-])ccc2Cl)CC1,.,-,-,-,.,7.9µM
N#CC(=C1C=C(Br)C(=NO)C=C1Cl)c1ccc(Cl)cc1,-,.,20µM,.,-,.
C[C@@H]1CCCCO[C@@H](CN(C)CC2CCCCC2)[C@@H](C)CN([C@H](C)CO)C(=O)c2cc(NS(=O)(=O)c3ccc(Cl)cc3)ccc2O1,10µM,.,-,.,?,.
